This passage reports Potency results from PubChem BioAssay (Tox21).

Where “and” joins values, the source holds several entries; their conditions need not be identical. Equal values may be shown once. Records with an inconclusive call do not appear. Where a call stands in place of a potency, no number is given. The source holds several records for some structures; these can differ, active in one and inactive in another. Calls of active or inactive are those of the source. Calls come from the whole dose curve.
Potency is the fitted concentration of half-maximal effect.

This test can be described thus: qHTS assay to identify small molecule agonists of the AP-1 signaling pathway - cell viability counter screen (AID 1159525). Note: nearly all actives have a fitted effect of over 55% in size. As to conditions: ME-180 (cervical carcinoma) AP-1-bla cells viability, ATP luminescence, 5 h; series mostly up to 76.8 µM. From the text: National Center for Advancing Translational Sciences [NCATS]
NIH Chemical Genomics Center [NCGC]
U.S. Environmental Protection Agency [EPA]
National Institutes of Environmental Health Sciences [NIEHS]
National Toxicology Program [NTP]
U.S. Food and Drug Administration [FDA]
Activator protein-1 (AP-1), a transcription factor, plays an important role in tumor genesis by regulating genes involved in cell proliferation, differentiation, apoptosis, and angiogenesis. AP-1 activity is induced by a complex network of signaling pathways that involves extracellular signals, such as growth factors. The AP-1 protein complex formed from c-Fos and c-Jun binding to the AP-1 response element results in transcriptional activation of genes containing such elements within their promoter.
Low molecular weight molecules have been discovered and developed to modulate various components of these signaling pathways, for example, MAP kinase inhibitors. However, many points of pathway modulation remain untested due to the lack of chemical probes making this signaling locus of general interest.
Using a beta-lactamase reporter-gene under control of the AP-1 response element, a cell-based assay [CellSensor(TM) AP-1-bla ME-180 developed by Invitrogen Corp.] was used to measure EGF-induced signaling. The Tox21 10K library compounds were measured for their ability to positively modulate the action of EC50 EGF on reporter gene activity. Compounds were screened in a 15-pt titration series in 1536-well format. The cytotoxicity of the Tox21 compound library against this cell line was tested in parallel by measuring the intra cellular ATP content in the same wells.
Tox21 Assay Protocol Summary:
2500 cells/5uL in Opti-MEM medium containing 0.5% dialyzed FBS, 0.1 mM NEAA, 1 mM sodium pyruvate and 10 mM HEPES was dispensed into 1536-well black wall/clear bottom plates using a Multidrop dispenser and cells were cultured at 37 degrees Celsius overnight. Next day 23 nL of compounds dissolved in DMSO, positive controls or DMSO were delivered to each well using a pin tool. The plates were incubated at 37 degrees Celsius for 5 hours. 1 uL of LiveBLAzerTM B/G FRET substrate (Solution A+B+C+D) was added to each well using a Flying Reagent Dispenser. After incubated at room temperature for 2.5 hours the plates were measured on an EnVision plate reader at Excitation 405nm, Emission1=460nm and Emission 2=530nm. The %Activity was determined from the ratio of 460nm/530nm.
After the plates were read for Beta-Lactamase assay on Envision; 3 ul Cell Titer Glo (Promega) was added to measure the cytotoxicity and the plates were then incubated at RT in dark for 30 min. The luminescence was read on ViewLux (Perkin Elmer, Shelton, CT) using 6 sec exposure. ViewLux data was expressed as relative luminescence units.
For primary data analysis, raw plate reads for each titration point were first normalized relative to […] EGF control (100%) and DMSO only wells (basal, 0%).
For primary data analysis for viability assay, raw plate reads for each titration point were first normalized Tetra n-octyl ammonium bromide control (-100%) and DMSO (control, 100%).
Regarding `[Cl-].[Cl-].[Cl-].[Fe+3]`, the Potency result was “inactive”.

For `S=c1[nH]c2ccccc2[nH]1`, the Potency result is “inactive”.

With `CCOP(=S)(OCC)SCn1c(=O)oc2cc(Cl)ccc21`, the Potency entry is “inactive”.

Take `CCOP(=S)(OCC)OP(=S)(OCC)OCC`: the Potency entry is “inactive”.

Regarding `CC(C)=CC1C(C(=O)OCN2C(=O)C3=C(CCCC3)C2=O)C1(C)C` (stereo not given), the Potency entry was “inactive”.

As to `O=NN(c1ccccc1)c1ccccc1`, the Potency result is “inactive”.

In the case of `N#CC(c1ccccc1)c1ccccc1`, the Potency entry was “inactive”.

Take `O=NN1CCOCC1`: the Potency entry is “inactive”.

For the molecule `CCCCOCC1CO1` (stereo not given), the Potency entry was “inactive”.

For `[CH3][Sn]([Cl])([Cl])[Cl]`, the Potency result is “inactive”.

As for `CSc1nc(NC(C)C)nc(NC(C)C)n1`, the Potency result was “inactive”.

For the molecule `O=C1Nc2ccc(Cl)cc2C(c2ccccc2)=NC1O` (stereo not given), the Potency entry is “inactive”.

For `ClCC(Cl)CCl`, the Potency result was “inactive”.

In the case of `Cc1ccc(N=CN(C)C=Nc2ccc(C)cc2C)c(C)c1`, the Potency was 54.9 µM (active) and inactive.

`CCCCCCCCCC(CC)c1ccc(S(=O)(=O)O)cc1` (stereo not given): the Potency was 49.5 µM (active) [middle of 4 runs].

In the case of `Clc1cccc(C(Cl)(Cl)Cl)n1`, the Potency entry is “inactive”.

With `COP(=S)(OC)Oc1ccc(Sc2ccc(OP(=S)(OC)OC)cc2)cc1`, the Potency result was “inactive”.

As for `C[C@]12CCC(=O)C=C1CC[C@@H]1[C@@H]2CC[C@@]2(C)[C@H]1CC[C@]2(C)O`, the Potency result is “inactive”.

For `Cc1cccc(N=Nc2ccc(N(C)C)cc2)c1`, the Potency result is “inactive”.

For the molecule `CCC1(c2ccc(N)cc2)CCC(=O)NC1=O` (stereo not given), the Potency entry was “inactive”.

For `NC(=O)CN1CCCC1=O`, the Potency result is “inactive”.

For the molecule `CNC(=O)CSP(=S)(OC)OC`, the Potency entry was “inactive”.

Consider `CNC(=O)Oc1cccc2c1OC(C)(C)C2`, for which the Potency entry was “inactive”.

Turning to `ClC(Cl)=C(Cl)C(Cl)=C(Cl)Cl`, the Potency result is “inactive”.

`Brc1ccc(Br)cc1`: the Potency entry is “inactive”.

As for `Oc1ccc(Cl)cc1Cl`, the Potency result was “inactive”.

Turning to `CCOP(=S)(OCC)SCSC(C)(C)C`, the Potency result was “inactive”.

Consider `CCC[CH2][Sn]([Cl])([CH2]CCC)[CH2]CCC`, for which the Potency was 873 nM (active) and 1.74 µM (active).

Take `CS(=O)(=O)NC(=O)c1cc(Oc2ccc(C(F)(F)F)cc2Cl)ccc1[N+](=O)[O-]`: the Potency entry is “inactive”.

Turning to `O=[N+]([O-])/N=C1\NCCN1Cc1ccc(Cl)nc1`, the Potency entry is “inactive”.

Consider `Cc1cc(Cl)ccc1N=CN(C)C`, for which the Potency result is “inactive”.

With `COC(=O)Nc1nc2ccccc2[nH]1`, the Potency entry is “inactive”.

As for `CCCCC(C#N)(Cn1cncn1)c1ccc(Cl)cc1` (stereo not given), the Potency result is “inactive”.

Turning to `CCN(CC)C(=O)C(C)Oc1cccc2ccccc12` (stereo not given), the Potency result is “inactive”.

Consider `CCCCCCCCCCCCCl`, for which the Potency result was “inactive”.

As to `Nc1ccc([N+](=O)[O-])cc1N`, the Potency is 34.7 µM (active) and inactive.

Regarding `ClC(Cl)(Cl)c1ccccc1`, the Potency entry is “inactive”.

Consider `CC(C)(c1ccc(OCC2CO2)cc1)c1ccc(OCC2CO2)cc1` (stereo not given), for which the Potency entry was “inactive”.

Turning to `CN(C)c1ccccc1`, the Potency result is “inactive”.

With `C[N+](C)(C)CC(=O)O`, the Potency entry is “inactive”.
